# Source: PubChem
# VACV mCherry inh – vaccinia inhibition (mCherry reporter) | Vaccinia virus mCherry reporter infection, fluorescence | actives 0.63% (n = 310,000) | Potency, µM (highest dose often 36.5 µM), for inactives: at the highest dose activity change, negative = inhibition, actives largely listed as inhibitors; calls by dose curve; tested in A549 cells; also: potency is read from the fitted curve at half-maximal effect; % is scaled to controls: 0 for no effect and ±100 for the full control effect; nearly all actives have a fitted effect of over 35% in size
# Vaccinia Venus – vaccinia inhibition (Venus reporter) | Potency, µM (titrated, usually from 36.5 µM), for the others: at the highest dose activity change, negative = inhibition, most hits filed as inhibitors | AID 720580 | actives 0.46% (n = 330,000) | Vaccinia virus Venus reporter expression, fluorescence; calls by dose curve; tested in A549 cells; also: potency is read from the fitted curve at half-maximal effect; % is scaled to controls: 0 for no effect and ±100 for the full control effect; nearly all actives have a fitted effect of over 30% in size
# Shiga inhibitor – Shiga toxin inhibition. Vero cells, Shiga toxin protein synthesis inhibition reporter. inhibition, % at 38.7 µM. actives 9.2% (n = 290,000); in the data active = inhibition mostly above about 28%, no sharp cut-off; inactive = mostly below about 43%; also: 0% is about no effect
# Lassa entry inh – blocks Lassa virus binding to or entry into cells. Lassa virus pseudotype entry inhibition, cell reporter. Potency, µM (top dose mostly 37.9 µM), for the others: at the top dose activity change, negative = inhibition, actives largely listed as inhibitors. actives 1.2% (n = 300,000); calls by dose curve; tested in HEK293 cells; also: potency is read from the fitted curve at half-maximal effect; % is scaled to controls: 0 for no effect and ±100 for the full control effect; nearly all actives have a fitted effect of over 50% in size
# CHX counter – affects cycloheximide protein synthesis inhibition readout, counter-screen; max response, %; actives 12% (n = 300,000); cell reporter, cycloheximide protein synthesis inhibition counterscreen; in the data active = max response mostly above about 13%, no sharp cut-off; inactive = mostly below about 14%; also: read at 38.3 µM for the half of the compounds with a filed dose; 0% is about no effect
# Marburg entry inh – inhibitors of Marburg virus binding or cell entry; AID 540276; actives 1.8% (n = 300,000); Potency, µM (titrated, usually from 37.8 µM), for the others: at the top dose activity change, negative = inhibition, hits mostly inhibitors; Marburg virus pseudotyped entry inhibition, cell reporter; calls by dose curve; tested in HEK293 cells; also: potency is read from the fitted curve at half-maximal effect; % is scaled to controls: 0 for no effect and ±100 for the full control effect
# * = called active by the depositor; i = inactive; ? = inconclusive; / = not tested or not shown; [ ] = remark or other dose. Shown is part of a subset that was picked to be rich in hits.
SMILES,VACV mCherry inh,Vaccinia Venus,Shiga inhibitor,Lassa entry inh,CHX counter,Marburg entry inh
O=C(NCC1CCCN(C(=O)CN2CCCCC2)C1)c1ccccc1Cl (configuration not stated),-12%,-9%,31,35%[46.1 µM],26*,13%[46.1 µM]
O=C(NCc1ccc(F)cc1)c1noc2c1CCCC2,/,/,50,?,20*,5%
C#CCN(Cc1ccc(OCCC)cc1)S(=O)(=O)c1ccc(Br)cc1F,/,/,/,-25%[46.1 µM],/,/
Oc1cccc(O)c1,-14%,-8%,/,/,/,/
CC(=O)c1ccc(NC(=O)CSc2nc(=O)cc(N)n2-c2ccccc2)cc1,0%,-7%,91*,12%[46.1 µM],33*,?
COCC1CCN(C(=O)c2cc(COc3cc(C)c(Cl)c(C)c3)on2)C1 (configuration not stated),/,/,45*,/,72*,/
CC1CCCCN1C(=O)c1ccc2c(c1)N(Cc1ccc(Cl)cc1)C(=O)c1ccccc1S2=O (configuration not stated),-5%,-7%,/,?,/,?
CSc1ccc(CCNC(=O)C(C)n2nc(C)c3sc4ccccc4c3c2=O)cc1 (configuration not stated),-21%,-14%,/,?,/,?
S=C1NC[C@H](CC2CCCCC2)N1CC1CCCCC1,-23%,?,-16,/,-1,/
CC(C)COc1ccc(CSCCNC(=S)Nc2ccccc2)cc1,/,10µM*,-5,?,15,?
O=C(O)c1ccc(N=Cc2nc(-c3ccco3)oc2O)cc1,i,-11%,-4,/,0,/
CN1CCN(S(=O)(=O)c2ccc(Cl)c(C(F)(F)F)c2)CC1,i,-8%,/,27%[46.1 µM],/,20%
COC(=O)N1C(=O)[C@@](c2ccccc2)(C(C)C)N1C(=O)OC,?,?,10,/,20*,/
C/C(CC(=O)Nc1ccccn1)=N\NC(=O)C(=O)Nc1cccc(C)c1,-15%[1.46 µM],-15%,15,-2%,-1,-19%
CCc1nnc2c(N3CCN(c4cccc(C(F)(F)F)c4)CC3)nc3ccccc3n12,i,-19%,/,3%[46.1 µM],/,/
COc1ccc(Cn2c(C(=O)O)c(CNCC(C)c3ccccc3)c3ccc(OC)cc32)cc1 (configuration not stated),-12%,-19%,/,-19%[46.1 µM],/,/
Cc1ccc(-c2nc3nc(C)cc(Nc4ccccc4O)n3n2)cc1,-22%,3%,/,?,/,/
CCN(CC)c1ccc2cc(C(=O)Nc3ccccn3)c(=O)oc2c1,-14%,-5%,63*,?,79*,-21%
Cc1nn(-c2ccccc2)c(C)c1C(=O)OCc1ccc(C#N)cc1,/,/,25,/,36*,/
COCCCNC(=O)/C=C/c1cccc(Cl)c1,/,/,30,8%,21*,1%
COc1cc(C(=O)NCC(=O)N/N=C/c2cccc(OC(=O)c3ccco3)c2)cc(OC)c1OC,/,/,56,/,15*,/
CCOc1ccc(NC(=O)Cn2nc(CC)n3c(cc4sccc43)c2=O)cc1,0%,-7%,/,/,/,11%[46.1 µM]
Cc1ccc(C(=O)Nc2nc(-c3ccc4c(c3)OCCO4)cs2)o1,-6%,-15%,/,/,/,/
CC(=O)Nc1ccc(/C=N/Nc2nc3ccccc3s2)cc1,/,/,72*,/,54*,/
O=C(Cc1cccc(NC(=O)C2CCN(C(=O)CCc3ccccc3)CC2)c1)Nc1cccc(C(=O)N2CCCC2)c1,-4%,-12%,/,/,/,/
SMILES,VACV mCherry inh,Vaccinia Venus,Shiga inhibitor,Lassa entry inh,CHX counter,Marburg entry inh
Nc1nc2ccccc2n1C(=O)CCc1ccccc1,/,/,95*,-28%,46*,?
Cc1ccccc1CSCC1Nc2ccc(C(=O)NCCc3ccccc3)cc2NC1=O (configuration not stated),-1%,29%,/,/,/,/
O=P(O)(O)OC1[C@H](O)[C@H](OP(=O)(O)O)C(OP(=O)(O)O)[C@H](OP(=O)(O)O)[C@H]1O (some centres not stated),/,/,i,/,-10,/
CCOC(=O)C(C)n1cnc2c(nnn2-c2ccc(C)cc2)c1=O (configuration not stated),-11%,-2%,14,?,15,17%
CC(=O)Nc1ccc(NC(=O)c2cc(-c3cccs3)on2)cc1,-1%,-7%,/,2%[46.1 µM],/,-24%[46.1 µM]
COc1ccc(OCCN(C)Cc2c(O)ccc3ccccc23)cc1,?,10%,37,16%[46.1 µM],18*,-6%[46.1 µM]
Cc1ccc(NC2=CC(=O)CC(c3ccco3)C2)c(N)c1 (configuration not stated),/,?,79*,-15%,37*,?
Clc1ccccc1-c1nc2ccccc2[nH]1,-8%,4%,81*,?,53*,?
COc1ccc(OC)c(-n2nnnc2SCC(=O)Nc2ccc3c(c2)OCCO3)c1,-6%,-9%,-1,1%,-1,-18%
CC1=N/C(=C/c2ccco2)C(=O)O1,-1%,8%,-19,-6%,-4,17%[46.1 µM]
Cc1ccccc1Cn1nnc(-c2cccc(C(=O)O)c2)n1,/,/,124*,13µM*,56*,5.8µM*
O=C(NCc1ccco1)Nc1cccc([N+](=O)[O-])c1,-8%,3%,16,0%[46.1 µM],13,25%[46.1 µM]
CC1CCC(NC(=O)N(CCCl)N=O)CC1 (configuration not stated),-8%,-25%,/,/,/,/
O=C(NCCC1=CCCCC1)C(=O)c1c[nH]c2ccccc12,-28%,-22%,49*,?,26*,?
COc1ccc(Nc2nc(Cl)nc(Nc3ccc(OC)cc3)n2)cc1,i,-7%,-3,-24%,6,-1%[46.1 µM]
O=C(CC(=O)Nc1ccc(F)cc1F)Nc1ccc(F)cc1F,/,/,-3,/,9,/
CC(C)(C)C(=O)OC1=CN(Cc2ccccc2)S(=O)(=O)c2ccccc21,11µM*,?,/,0%[46.1 µM],/,17%[46.1 µM]
c1ccc(-c2noc(CN3CCc4sccc4C3)n2)cc1,-6%,-4%,50,/,18*,-4%[46.1 µM]
Cc1ccc(SC(C)C(=O)N2CCCC2)cc1 (configuration not stated),-15%,4%,15,?,-5,5%
O=C(CNC(=O)c1ccccc1)N/N=C/c1ccc([N+](=O)[O-])s1,10µM*,10µM*,12,-29%,20,?
O=C(CCc1ccccc1)NCCC1=CCCCC1,-10%,-17%,99*,5%,40*,8%
CCN(Cc1ccccc1)Cc1c(O)ccc2c(=O)c(-c3ccc(Cl)cc3)c(C(F)(F)F)oc12,i,-11%,/,2%[46.1 µM],/,5%[46.1 µM]
CC(C)C(=O)Nc1ccc(NC(=S)NC(=O)c2ccccc2F)cc1,i,-16%,30,?,15*,-15%
O=C1c2ccccc2-c2nnc(-c3ccc(F)cc3)cc21,-7%,-3%,80*,-12%[46.1 µM],42*,?
Cn1cccc1-c1nc2ccc(NC(=O)c3cccs3)cc2[nH]1,-2%,-3%,62,?,26*,?
O=C(Nc1ccccn1)c1ccc(Cl)c([N+](=O)[O-])c1,-2%,-8%,64*,0%[46.1 µM],20*,1%[46.1 µM]
